# Results taken from PubChem BioAssay AID687020 (Broad Institute, 2013).
# The campaign covered roughly 1,400 compounds. About 100 (7.1%) were called active. These entries were drawn from the full list. Potency and affinity values are given separately. Values without a mark were called inactive. No rule for the calls is given here.
# Assay: viability loss in Vero cells – cell-based, plate reader, cherry-pick samples, cytotoxicity control, dose response (AID 687020);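 also: compounds incubated with cells for three days before luminescence read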
# Settings: series mostly up to 19.5 µM; activity change, negative = toxicity: at the top concentration
row,SMILES,"activity change, negative = toxicity"
1,O=S(=O)(Nc1nc(SCc2ccc(Cl)cc2)n[nH]1)c1ccc(F)cc1,2.93%
2,Cc1ccc(C(=O)OCC(=O)Nc2ccccc2C(F)(F)F)cc1S(=O)(=O)N1CCCCC1,-27.8%
3,O=C(NCCc1ccccc1)c1ccccc1NC(=O)C1CCCCC1C(=O)O (centres undefined),-3.43%
4,OC[C@@H]1[C@@H](c2ccccc2)C2(CN(Cc3nccs3)C2)N1Cc1cccnc1,10.8%
5,C[C@@H]1CN([C@@H](C)CO)C(=O)c2cc(C#Cc3cccc(F)c3)cnc2O[C@@H]1CN(C)C(=O)C1CCC1,-12.1%
6,CC(=O)NC(c1cccc(F)c1)c1nc(-c2ccc(N(C)C)cc2)cs1 (centres undefined),-10.4%
7,CC1CCC(CN2C(Nc3ccccc3)=NC[C@@H]2C)CC1 (some centres undefined),-28%
8,CC(C)CCCN1CCN=C1Nc1ccccc1,-13%
9,Cc1ccc(/C=N/NC(=O)c2ccc(-n3cnnn3)cc2)cc1,6.5%
10,CS(=O)(=O)N1[C@@H]2CNC[C@H]1C2c1ccc(-c2ccccc2)cc1 (some centres undefined),5.49%
11,COc1ccc2c(c1)OC[C@H]1[C@H]2N2C(=O)c3cc(OC)ccc3NC(=O)[C@@]2(C)[C@H]1c1ccccc1,-11.2%
12,CCOC(=O)C1CCN(C(=O)C2CC(=O)N(c3ccc4c(c3)OCCO4)C2)CC1 (centres undefined),-12.9%
13,c1ccc(COCCCn2cc(-c3ccccc3)nn2)cc1,-27.7%
14,C[C@@H]1CN([C@H](C)CO)C(=O)c2cc(C#Cc3ccc(F)cc3)cnc2O[C@@H]1CN(C)C,0.983%
15,CCCNC(=O)NC[C@@H]1[C@@H](c2ccc(C3=CCCC3)cc2)[C@@H](CO)N1C(=O)CC,-1.97% [at 21 µM]
16,COc1ccccc1S(=O)(=O)N(C)C[C@H]1Oc2cc(C#CCC(C)C)ccc2S(=O)(=O)N([C@@H](C)CO)C[C@@H]1C,-4.17%
17,N#C[C@H]1[C@H](c2ccc(C#CC3CCCCC3)cc2)[C@@H](CO)N1C(=O)Cc1ccccn1,-3.62%
18,CCc1c(C2(O)CCCCC2)[nH]c2c(C(=O)OC)cc(Cl)cc12,-0.036%
19,Cc1ccc(S(=O)(=O)N2CCCCC2)cc1NC(=O)CCOc1ccccc1,-31%
20,COc1ccc(NC(=O)CN(C)CCOc2ccc(Cl)cc2)cc1OC,-28.6%

row,SMILES,"activity change, negative = toxicity"
1,CCN(CC)S(=O)(=O)c1ccc(N2CCOCC2)c(NC(=O)c2ccccc2)c1,3.04%
2,O=C(COc1ccc2c(-c3ccccc3)cc(=O)oc2c1)NC1CCS(=O)(=O)C1 (centres undefined),-5.66%
3,C[C@H](CO)N1C[C@H](C)[C@H](CN(C)C(=O)Nc2ccc(-c3ccccc3)cc2)OCc2ccccc2-c2c(n(C)c3ccccc23)C1=O,-26.3%
4,CCOC(=O)C1=C(CS(=O)(=O)c2ccc(C)cc2)NC(=O)NC1c1cc(OC)c(O)c(OC)c1 (centres undefined),-12.2%
5,COc1ccccc1Cn1c(=S)[nH]c2cc(C(=O)N3CC(C)CC(C)C3)ccc2c1=O (centres undefined),-7.03%
6,COc1ccccc1CNC(=O)CCCN1C(=O)NC2(CCCC2)C1=O,8.3%
7,CCc1ccc(NC(=O)COc2ccc3c(c2)OCO3)cc1,0.187%
8,CC1CCc2sc(C(=O)NN=C3CCCC3)cc2C1 (centres undefined),-34.2%
9,CC(C)c1ccc(NC(=O)[C@H](NC(=O)[C@@H]2Cc3ccccc3CN2)c2ccccc2)cc1,-3.41%
10,COc1ccc(S(=O)(=O)N2CCC(C(=O)N[C@H](C(=O)NCc3ccccc3)C(C)C)CC2)cc1,-4.44%
11,COc1ccc(NC(=O)Nc2cccc3c2O[C@H](CN(C)C(=O)NC2CCCCC2)[C@H](C)CN([C@@H](C)CO)C3=O)cc1,-6.07%
12,CCCNC(=O)N1[C@H](CO)[C@H](c2ccccc2)[C@@H]1CNC(=O)c1ccc(F)cc1,-4.36%
13,COc1ccc(S(=O)(=O)N2CCCCCC2)cc1NC(=O)Cc1cccc(C(F)(F)F)c1,-24.1%
14,O=C(C1CC1)N1[C@@H](CO)[C@@H]2c3ccccc3NC[C@@H]21,5.51%
15,O=C(NCc1ccccc1F)[C@H]1N[C@H]2c3ccc(-c4ccccc4F)c(=O)n3C[C@H]2[C@@H]1CO,-1.53%
16,C[C@H](NC(=O)[C@H]1N[C@H]2c3ccc(-c4cccnc4)c(=O)n3C[C@H]2[C@@H]1CO)c1ccccc1,-3.63%
17,NC(=O)c1ccccc1NC(=O)COC(=O)C1(c2ccccc2)CC1,-17.5%
18,CSCCC(NC(=O)COc1ccccc1)C(=O)OCCOc1ccc(C)cc1 (centres undefined),6.81%
19,Cc1cccc(OCC(=O)Nc2ccc(N3CCN(C(=O)c4ccccc4)CC3)cc2)c1C,10.4%
20,COc1cc(OC)cc(C(=O)Nc2ccc(N3CCN(C(=O)c4cccs4)CC3)cc2)c1,-4.09%

row,SMILES,"activity change, negative = toxicity"
1,C/C(CC(=O)Nc1ccc(Cl)c(Cl)c1)=N\NC(=O)Cc1ccccc1,-7.86%
2,COc1ccc(S(=O)(=O)Nc2cccc3c2O[C@@H](CN(C)S(C)(=O)=O)[C@@H](C)CN([C@@H](C)CO)C3=O)cc1,0.077%
3,CCC(C)c1ccc(NC(=O)NCCN2CCCCC2)cc1 (centres undefined),1.83%
4,OC(CSc1nnnn1-c1ccccc1)Cn1c2ccccc2c2ccccc21 (centres undefined),-0.493%
5,C[C@@H]1CCCCO[C@H](CN(C)S(=O)(=O)c2ccccc2)[C@@H](C)CN([C@@H](C)CO)C(=O)c2cc(NC(=O)c3ccncc3)ccc2O1,-4.56%
6,CCC(N=c1cc(-c2ccc(OC)c(OC)c2)oc2ccc(C)cc12)C(=O)O (centres undefined),-4.53%
7,CN(C)S(=O)(=O)N1CCC(Oc2ccc(C(=O)N3CCCCCCC3)cc2)CC1,-12.7%
8,O=C(NCC1CC1)c1onc(CSc2ccc(F)c(F)c2)c1C(=O)NCC1CC1,-19.6%
9,O=C(O)CCCCCCCCc1cn(CCc2c[nH]c3ccccc23)nn1,-16.8%
10,COc1ccc(S(=O)(=O)N2CCN(CC(=O)NC3CC3)CC2)cc1,-3.01%
11,COc1ccc(CC(=O)NC2CCCCCC2)c(OC)c1,1.36%
12,CC12CCC(=O)N1C(C(=O)Nc1nc(-c3ccccc3)cs1)CS2 (centres undefined),-7.4%
13,C[C@@H]1CCCCO[C@H](CN(C)S(C)(=O)=O)[C@@H](C)CN([C@H](C)CO)C(=O)c2cc(NC(=O)CCC(F)(F)F)ccc2O1,1.17%
14,O=C(Cn1cnc2c(NCc3ccccc3)ncnc21)NCC1CCCO1 (centres undefined),-2.83%
15,CCCN1Cc2cccc(C(=O)Nc3ccc4c(c3)OCCO4)c2C1=O,3.48%
16,Cn1cc([C@]2(O)C(=O)Nc3ccccc32)c2ccccc21,-7.51%
17,CN1c2ccc(Br)cc2[C@@H]2[C@@H](CCN2S(=O)(=O)c2ccccc2)[C@H]1CO,0.13%
18,Cc1ccccc1NS(=O)(=O)c1ccc(S(=O)(=O)N2CCCC2)cc1,-42.1%
19,CCN(CC(=O)Nc1c(F)cccc1F)C(=O)C1CCN(S(=O)(=O)c2ccc(F)cc2)CC1,2.85%
